This note sets out measurements from PubChem BioAssay.

Each structure is given as a SMILES string. The list shows a part of the results. Values without a mark were called inactive. Calls of active or inactive are those of the source.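 The calls were made as follows, unless noted: active = mean inhibition across three repeat runs above about 25% carried over from the earlier screen (limit read from the data); inactive = the rest.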

Experiment [1] deals with TLR4-MyD88 interaction (human), BLA complementation. The experiment can be described thus: disruptors of TLR4 binding to MyD88 – cell-based, HeLa CL3-4, BLA complementation, FRET ratio, confirmation (AID 941).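 Also: plate controls were DMSO only for no effect and clavulanic acid blocking BLA at full dose for full effect.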 The conditions noted are these: CCF4 FRET ratio, at 8.4 µM, stronger effect = higher value.
Experiment [2] can be described thus: BLA reporter interference in HeLa cells – cell-based, full-length BLA, CCF4 FRET ratio, artefact control for TLR4-MyD88 binding inhibitor project, confirmation (AID 1237;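 active = mean inhibition over three repeats above about 26% taken from the earlier screen, limit read from the data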;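 also: HeLa cells stably expressing beta-lactamase reporter as counterscreen for TLR4-MyD88 inhibitors; 0% = DMSO and 100% = clavulanic acid full inhibition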). The conditions noted are these: at 8.4 µM, stronger effect = higher value.
In experiment [3] the target is Sphingosine 1-phosphate receptor 4 (Homo sapiens) (UniProt O95977). Briefly: blockers of human S1P4 signalling – cell-based, confirmation (AID 1524; in the data active = inhibition above about 30%). As to conditions: S1P4-expressing cell line, antagonist mode, reporter read-out; at 4.98 µM; stronger effect = higher value.
Sphingosine 1-phosphate receptor 4 (Homo sapiens), sequence (O95977 whole entry, looked up): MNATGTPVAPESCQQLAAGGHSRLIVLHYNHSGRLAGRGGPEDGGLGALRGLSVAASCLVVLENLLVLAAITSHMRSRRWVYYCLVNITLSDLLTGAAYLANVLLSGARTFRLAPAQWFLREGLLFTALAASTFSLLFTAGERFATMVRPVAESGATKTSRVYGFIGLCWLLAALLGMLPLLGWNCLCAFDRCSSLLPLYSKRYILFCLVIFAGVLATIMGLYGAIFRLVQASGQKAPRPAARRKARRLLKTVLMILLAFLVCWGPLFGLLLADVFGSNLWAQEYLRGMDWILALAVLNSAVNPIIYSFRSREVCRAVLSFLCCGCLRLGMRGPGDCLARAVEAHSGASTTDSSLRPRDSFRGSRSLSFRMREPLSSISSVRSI
In experiment [4] the target is Sphingosine 1-phosphate receptor 1 (Homo sapiens) (UniProt P21453). The experiment can be described thus: blockade of human S1P1 receptor – cell-based, counter-screen for S1P4 antagonist project (AID 1564; in the data active = inhibition above about 40%;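 also: receptor stimulated with S1P near its EC80; 0% = agonist stimulated wells and 100% = vehicle only wells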). As to conditions: cell-based S1P1 antagonist counterscreen, at 4.98 µM, stronger effect = higher value.
Sphingosine 1-phosphate receptor 1 (Homo sapiens), sequence (P21453 whole entry, looked up): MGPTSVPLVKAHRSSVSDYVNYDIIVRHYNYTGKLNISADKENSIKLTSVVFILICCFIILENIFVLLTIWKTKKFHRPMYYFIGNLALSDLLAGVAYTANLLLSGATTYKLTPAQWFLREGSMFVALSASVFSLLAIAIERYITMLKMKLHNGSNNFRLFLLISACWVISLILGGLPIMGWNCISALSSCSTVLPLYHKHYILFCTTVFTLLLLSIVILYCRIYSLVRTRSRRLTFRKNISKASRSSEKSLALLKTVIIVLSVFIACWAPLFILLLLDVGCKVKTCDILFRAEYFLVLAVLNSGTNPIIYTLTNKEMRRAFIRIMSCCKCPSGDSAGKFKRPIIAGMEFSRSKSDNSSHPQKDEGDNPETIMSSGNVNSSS
In experiment [5] the target is Toll-like receptor 9 (Homo sapiens) (UniProt Q9NR96). Briefly: disruptors of TLR9 binding to MyD88 – cell-based, CHO, BLA complementation, fluorescence, triplicate, confirmation (AID 540250;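 active = mean inhibition across three repeats above about 21% taken from the earlier screen, limit read from the data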;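 also: blue over green emission ratio reports constitutive TLR9 MyD88 association via BLA complementation; 0% = DMSO vehicle wells and 100% = clavulanate BLA inhibitor wells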). The conditions noted are these: CCF4 FRET ratio, at 4.98 µM, stronger effect = higher value.
Toll-like receptor 9 (Homo sapiens), sequence (Q9NR96 whole entry, looked up): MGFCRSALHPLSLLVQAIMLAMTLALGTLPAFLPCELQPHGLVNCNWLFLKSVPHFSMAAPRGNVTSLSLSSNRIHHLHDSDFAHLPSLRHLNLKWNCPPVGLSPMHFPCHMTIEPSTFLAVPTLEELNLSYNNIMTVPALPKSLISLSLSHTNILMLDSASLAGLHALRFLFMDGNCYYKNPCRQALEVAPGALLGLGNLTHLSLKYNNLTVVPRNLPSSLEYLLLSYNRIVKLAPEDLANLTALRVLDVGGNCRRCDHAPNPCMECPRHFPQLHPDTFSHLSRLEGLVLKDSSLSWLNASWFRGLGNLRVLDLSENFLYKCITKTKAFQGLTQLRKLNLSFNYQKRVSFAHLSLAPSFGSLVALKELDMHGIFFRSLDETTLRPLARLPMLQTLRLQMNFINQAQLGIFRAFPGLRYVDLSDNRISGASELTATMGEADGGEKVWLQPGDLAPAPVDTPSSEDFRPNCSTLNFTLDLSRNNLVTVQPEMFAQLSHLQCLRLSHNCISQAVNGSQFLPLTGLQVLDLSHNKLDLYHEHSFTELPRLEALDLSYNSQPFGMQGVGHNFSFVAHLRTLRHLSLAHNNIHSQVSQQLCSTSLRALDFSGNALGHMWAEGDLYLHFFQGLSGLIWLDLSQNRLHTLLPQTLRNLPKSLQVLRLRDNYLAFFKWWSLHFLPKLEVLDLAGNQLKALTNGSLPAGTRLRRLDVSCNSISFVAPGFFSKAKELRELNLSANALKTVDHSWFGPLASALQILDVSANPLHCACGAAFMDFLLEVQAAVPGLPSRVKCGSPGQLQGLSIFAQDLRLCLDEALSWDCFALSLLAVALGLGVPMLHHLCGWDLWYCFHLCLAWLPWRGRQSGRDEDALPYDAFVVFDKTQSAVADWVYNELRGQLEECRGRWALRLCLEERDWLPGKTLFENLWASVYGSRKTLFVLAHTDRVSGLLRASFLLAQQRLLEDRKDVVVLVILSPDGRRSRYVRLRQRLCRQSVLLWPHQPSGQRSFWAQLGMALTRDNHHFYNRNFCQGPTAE
Experiment [6] can be described thus: BLA reporter readout interference – cell-based, fluorescence, artefact control for TLR9-MyD88 binding inhibitor project (AID 540251;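 active = mean inhibition above a 50% cutoff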;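 also: counterscreen of TLR9-MyD88 hits on CMV-driven BLA in CHO-K1 cells; 0% = DMSO alone and 100% = clavulanate blocking BLA; higher means less blue over green ratio so more BLA blockade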). The conditions noted are these: CHO-BLA cells, CCF4 FRET ratio, at 4.98 µM, stronger effect = higher value.
Experiment [7] in a line: CHO cell viability loss – luminescence, single concentration, cytotoxicity control for TLR9-MyD88 binding inhibitor project (AID 588336; in the data active = inhibition above about 11%). The conditions noted are these: TLR9-MyD88 CHO cells cytotoxicity, at 4.98 µM, stronger effect = higher value.
The target of experiment [8] is Receptor-interacting serine/threonine-protein kinase 2 (Homo sapiens) (UniProt O43353). The experiment can be described thus: inhibitors of RIPK2 association with NOD2 – fluorescence, CHO cells, BLA complementation, triplicate, confirmation (AID 624370;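 active = mean inhibition across replicates above a set limit taken from the earlier primary screen, cut at about 21% in these data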;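 also: 0% = DMSO-only wells and the high end = clavulanate BLA-blocked wells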). The conditions noted are these: CCF4 FRET, at 4.98 µM, stronger effect = higher value.
Receptor-interacting serine/threonine-protein kinase 2 (Homo sapiens), sequence (O43353 whole entry, looked up): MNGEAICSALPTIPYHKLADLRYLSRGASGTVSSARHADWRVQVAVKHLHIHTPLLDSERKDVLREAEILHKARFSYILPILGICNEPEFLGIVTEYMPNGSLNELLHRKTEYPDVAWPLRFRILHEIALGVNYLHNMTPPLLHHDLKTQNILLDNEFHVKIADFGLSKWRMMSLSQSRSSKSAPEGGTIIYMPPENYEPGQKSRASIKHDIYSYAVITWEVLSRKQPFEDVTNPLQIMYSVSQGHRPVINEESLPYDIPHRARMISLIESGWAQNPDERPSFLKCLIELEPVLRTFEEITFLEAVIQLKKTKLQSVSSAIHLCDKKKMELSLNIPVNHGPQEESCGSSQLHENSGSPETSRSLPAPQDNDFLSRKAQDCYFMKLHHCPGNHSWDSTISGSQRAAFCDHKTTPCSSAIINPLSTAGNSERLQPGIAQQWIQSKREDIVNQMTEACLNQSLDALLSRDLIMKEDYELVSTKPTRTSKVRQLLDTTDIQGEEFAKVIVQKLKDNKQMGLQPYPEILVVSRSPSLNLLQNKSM
The nature of experiment [9]: BLA reporter readout interference – cell-based, CHO-K1 CMV-bla, CCF4 FRET, fluorescence, artefact control for NOD2-RIPK2 interaction inhibitor project, confirmation (AID 624371;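 active = mean inhibition above the low-control mean inhibition plus three low-control SD, cut at about 11% in these data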;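 also: 0% = DMSO only wells and 100% = clavulanate high control wells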). As to conditions: CCF4 FRET ratio, counterscreen, at 4.98 µM, stronger effect = higher value. Background: Counterscreens check selectivity or assay interference.
Experiment [10] deals with (Lyso)-N-acylphosphatidylethanolamine lipase (Mus musculus) (UniProt Q8VD66). Briefly: mouse ABHD4 hydrolase blockers, triplicate – biochemical, fluorescence polarization, confirmation (AID 720658;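 active = mean inhibition across replicates above the hit cutoff set in the primary screen, cut at about 30% in these data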;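 also: 0% = wild-type ABHD4 with DMSO and 100% = catalytically dead S159A mutant with DMSO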). The conditions noted are these: purified mABHD4, FP-Rh probe fluorescence polarization; at 8.92 µM; stronger effect = higher value. On the technique in general: In fluorescence polarisation assays a small probe gives low polarisation when free and higher when bound to something large.
(Lyso)-N-acylphosphatidylethanolamine lipase (Mus musculus), sequence (Q8VD66 whole entry, looked up): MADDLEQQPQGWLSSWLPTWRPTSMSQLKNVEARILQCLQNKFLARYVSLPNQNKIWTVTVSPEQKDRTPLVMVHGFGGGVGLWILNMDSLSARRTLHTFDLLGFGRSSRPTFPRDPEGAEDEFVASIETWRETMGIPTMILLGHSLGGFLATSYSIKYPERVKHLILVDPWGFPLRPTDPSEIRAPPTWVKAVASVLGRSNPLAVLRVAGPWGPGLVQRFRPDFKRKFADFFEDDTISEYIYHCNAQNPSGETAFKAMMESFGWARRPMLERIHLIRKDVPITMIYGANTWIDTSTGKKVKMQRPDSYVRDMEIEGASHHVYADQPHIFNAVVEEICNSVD

The subject of experiment [11] is HIV-1 integrase (multimerization). Briefly: stimulation of HIV-1 integrase oligomerization – biochemical, TR-FRET, counter-screen for LEDGF/p75 integration inhibitor project (AID 1053131; in the data active = activation above about 8.9%). As to conditions: TR-FRET HIV-1 integrase multimerization, at 7.7 µM, stronger effect = higher value. (In general: TR-FRET usually uses a lanthanide donor and a delayed reading to cut background.)

Experiment [12] is described as follows: compounds disturbing TR-FRET signal readout – biochemical, HIV-1 IN multimerization, artefact control for LEDGF/p75-dependent integration inhibitor project, confirmation (AID 1053135;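 active = inhibition above the mean over all tested compounds plus 3 SD, which no compound reached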;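 also: 0% = integrase with antibodies and DMSO and 100% = antibodies without integrase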). As to conditions: TR-FRET optical interference counterscreen, at 7.7 µM, stronger effect = higher value.
In experiment [13] the test system is HIV-1 integrase / human LEDGF/p75 complex. The experiment can be described thus: blockers of LEDGF/p75-dependent integrase activity – biochemical, TR-FRET, confirmation (AID 1053136; in the data active = inhibition above about 14%). As to conditions: TR-FRET LEDGF/p75-dependent HIV-1 integration, at 3.7 µM, stronger effect = higher value.
Experiment [14] deals with Galanin receptor type 2 (Homo sapiens) (UniProt O43603). The experiment can be described thus: blockers of human galanin receptor 2 – cell-based, confirmation (AID 866; in the data active = inhibition above about 27%;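 also: cells stimulated with galanin at about its EC80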). The conditions noted are these: GALR2-expressing cells, antagonist mode, at 4 µM, stronger effect = higher value.
Galanin receptor type 2 (Homo sapiens), sequence (O43603 whole entry, looked up): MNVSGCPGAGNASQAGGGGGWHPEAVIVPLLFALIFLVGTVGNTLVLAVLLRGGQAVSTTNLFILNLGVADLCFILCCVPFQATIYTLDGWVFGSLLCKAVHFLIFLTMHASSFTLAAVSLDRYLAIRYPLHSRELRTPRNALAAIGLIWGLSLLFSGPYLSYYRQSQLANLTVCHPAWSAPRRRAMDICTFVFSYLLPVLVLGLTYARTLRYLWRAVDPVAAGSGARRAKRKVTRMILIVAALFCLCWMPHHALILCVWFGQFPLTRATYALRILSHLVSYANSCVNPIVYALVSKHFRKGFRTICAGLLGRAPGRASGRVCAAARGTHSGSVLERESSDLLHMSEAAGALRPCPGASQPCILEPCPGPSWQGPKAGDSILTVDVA
A short description of experiment [15]: nonspecific BLA reporter inhibition – CHO NFAT-bla cells, FRET readout, counter-screen for GALR2 antagonist project, confirmation (AID 867;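 active = inhibition above the mean inhibition across tested compounds plus 3 SD, cut at about 27% in these data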;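 also: 0% = 500 nM thapsigargin stimulated wells and 100% = unstimulated BSA only wells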). As to conditions: beta-lactamase FRET, thapsigargin-stimulated, at 4.2 µM, stronger effect = higher value.
The nature of experiment [16]: potentiators of IFN-gamma STAT1 reporter activity – cell-based, HTS, luciferase reporter, confirmation (AID 1262;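 active = activation above a set limit carried over from the earlier primary STAT1 screen, cut at about 140% in these data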;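 also: simple ratio to median IFN-gamma plus DMSO wells so 0% means no light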). As to conditions: NIH 3T3 STAT1-luciferase reporter, IFN-gamma potentiation, luminescence; at 5.7 µM; stronger effect = higher value; 100% = IFN-gamma EC80 alone, no compound.
The nature of experiment [17]: enhancement of NF-kB transcriptional signalling – cell-based, HEK293T, luciferase luminescence, TNF-alpha, counter-screen for STAT1 activator project (AID 1306;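 active = activation above the mean of solvent-only control wells plus 3 SD, set per campaign, cut at about 130% in these data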;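 also: TNF-alpha given at a submaximal dose yielding about 80% of full reporter signal; values are well signal over median control so 100% means no change and 0% no light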). As to conditions: HEK293T NF-kB luciferase reporter, TNF-alpha stimulated, at 5.7 µM, stronger effect = higher value, 100% = TNF-alpha with vehicle only.
Experiment [18] has as its target Signal transducer and activator of transcription 3 (Homo sapiens) (UniProt P40763). Briefly: enhancers of IL-6 STAT3 transcription – U3A cells, luciferase, luminescence, counter-screen for STAT1 activator project, confirmation (AID 1316;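 active = activation above the solvent-only control well mean plus 3 SD, set per plate batch, cut at about 110% in these data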;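 also: 0% = no luminescence and 100% = median IL-6 plus DMSO wells; higher means more STAT3 reporter activation so hits are non-selective activators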). As to conditions: U3A cells STAT3-luciferase reporter, IL-6, luminescence; at 5.7 µM; stronger effect = higher value; 100 = IL-6 alone, no compound effect; cells lack STAT1.

Experiment [19] concerns the target Serine protease HTRA1 (Homo sapiens) (UniProt Q92743). Briefly: confirming inhibition of human HTRA1 – biochemical, fluorescence polarization, confirmation (AID 540248;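 active = mean inhibition over three repeats above a set limit taken from the earlier primary screen, cut at about 37% in these data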;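 also: 0% = HTRA1 with DMSO and 100% = wells lacking HTRA1; inhibitors block probe binding so polarization drops and inhibition rises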). As to conditions: recombinant HTRA1, FP-rhodamine activity-based probe, at 5.96 µM, stronger effect = higher value.
For experiment [20], the target named is Photoreceptor-specific nuclear receptor (Homo sapiens) (UniProt Q9Y5X4). The experiment can be described thus: retest of NR2E3-NCOR disrupting agonists – cell-based, luminescence, CHO-S two-hybrid, confirmation (AID 624378;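 active = average inhibition above a cutoff equal to the mean inhibition of all tested compounds plus one SD, cut at about 70% in these data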;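 also: 0% = DMSO in NR2E3 cells and 100% = DMSO in cells lacking NR2E3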). The conditions noted are these: CHO-S mammalian two-hybrid NR2E3-NCOR, luciferase luminescence; at 3.98 µM; stronger effect = higher value.
Photoreceptor-specific nuclear receptor (Homo sapiens), sequence (Q9Y5X4 whole entry, looked up): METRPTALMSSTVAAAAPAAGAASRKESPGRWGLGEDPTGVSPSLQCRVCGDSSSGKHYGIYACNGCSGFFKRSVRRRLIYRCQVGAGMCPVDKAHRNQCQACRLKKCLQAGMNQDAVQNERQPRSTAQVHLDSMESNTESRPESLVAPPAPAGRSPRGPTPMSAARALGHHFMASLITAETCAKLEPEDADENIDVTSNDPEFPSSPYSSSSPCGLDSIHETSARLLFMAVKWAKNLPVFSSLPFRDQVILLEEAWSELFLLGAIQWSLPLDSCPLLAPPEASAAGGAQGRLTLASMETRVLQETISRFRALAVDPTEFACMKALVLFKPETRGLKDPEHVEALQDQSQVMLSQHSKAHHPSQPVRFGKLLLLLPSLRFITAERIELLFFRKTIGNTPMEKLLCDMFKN
A short description of experiment [21]: nonselective effects on VP16 transactivation – cell-based, luminescence, CHO-S, high throughput, counter-screen for NR2E3 agonist project, confirmation (AID 624379;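 active = mean inhibition above a cutoff equal to the average over all tested compounds plus one standard deviation, cut at about 70% in these data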;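 also: 0% = DMSO with VP16-transfected cells and 100% = DMSO with cells lacking VP16; higher means less reporter light so more repression of VP16 activity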). The conditions noted are these: CHO-S GAL4-VP16 luciferase reporter, at 3.98 µM, stronger effect = higher value.
Experiment [22] is described as follows: reduced OD of V66 E. coli with T4 gene 2 phage – absorbance, RecBCD inhibitor project, confirmation (AID 651982;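 active = mean inhibition over triplicates exceeding the hit threshold derived in the original primary screen, cut at about 11% in these data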). The conditions noted are these: E. coli V66 + T4 2- phage, growth OD; at 11.9 µM; stronger effect = higher value.
A short description of experiment [23]: bacterial growth inhibition – absorbance, high throughput, counter-screen for RecBCD inhibitor project (AID 651983; in the data active = inhibition above about 20%;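 also: E. coli strain V66 grown with compound alone and no phage infection; 0% = bacteria with DMSO vehicle only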). The conditions noted are these: E. coli viability, absorbance (OD) growth; at 11.9 µM; stronger effect = higher value.
Experiment [24] is described as follows: reduced optical density, T4-challenged addAB+ bacteria – absorbance, E. coli V3065, T4 phage, counter-screen for RecBCD inhibitor project, confirmation (AID 651984;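 active = mean inhibition above the solvent-only control wells' mean plus 3 SD, cut at about 22% in these data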;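 also: higher means less bacterial growth from phage killing when AddAB is blocked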). As to conditions: E. coli expressing H. pylori AddAB + T4 phage, OD growth; at 11.9 µM; stronger effect = higher value; gene 2 mutant T4, recBCD-deleted host.
A short description of experiment [25]: VP16-driven transactivation reporter suppression – cell-based, luminescence, HEK293, counter-screen for COUP-TFII antagonist project (AID 687007; in the data active = inhibition above about 13%). As to conditions: HEK293 Gal4-VP16 luciferase reporter, at 8.5 µM, stronger effect = higher value.
The target of experiment [26] is COUP transcription factor 2 (Homo sapiens) (UniProt P24468). Briefly: retest of COUP-TFII reporter suppressors – cell-based, luciferase reporter, HEK293, triplicate, confirmation (AID 687008;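 active = mean inhibition over three repeats above a set limit taken from the earlier primary screen, cut at about 38% in these data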;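 also: 100% = cells given the luciferase reporter alone without the COUP-TF2 vector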). The conditions noted are these: HEK293 NGFI-A luciferase reporter, luminescence; at 8.5 µM; stronger effect = higher value.
COUP transcription factor 2 (Homo sapiens), sequence (P24468 whole entry, looked up): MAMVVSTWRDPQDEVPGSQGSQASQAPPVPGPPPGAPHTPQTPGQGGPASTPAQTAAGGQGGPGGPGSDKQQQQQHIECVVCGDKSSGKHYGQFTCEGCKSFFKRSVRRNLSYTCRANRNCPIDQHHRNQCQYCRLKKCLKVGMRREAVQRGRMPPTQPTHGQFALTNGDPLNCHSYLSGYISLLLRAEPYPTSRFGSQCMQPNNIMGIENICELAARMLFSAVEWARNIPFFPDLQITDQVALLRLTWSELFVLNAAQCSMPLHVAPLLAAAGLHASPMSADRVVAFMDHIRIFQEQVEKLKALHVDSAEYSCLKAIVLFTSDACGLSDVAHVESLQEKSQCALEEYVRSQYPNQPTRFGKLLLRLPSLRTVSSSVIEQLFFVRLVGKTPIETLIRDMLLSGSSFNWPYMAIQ

Turning to `O=C1c2cccc3c([N+](=O)[O-])ccc(c23)C(=O)N1CC1CCCO1` (stereo unspecified), the inhibition – broadly, the drop in the measured response relative to a control, in per cent – is 82.5% (active) in experiment [1]; 108% (active) in experiment [2]; 112% (active) in [3]; 118% (active) in [4]; 45.8% (active) in experiment [5]; 73.2% (active) in experiment [6]. The inhibition in experiment [7] is 56.5% (active); in experiment [8], 83% (active); in [9], 70.6% (active).

Consider `Cc1ccc(S(=O)(=O)/N=C2\C=C(NS(=O)(=O)c3ccc(C)cc3)C(=O)c3ccccc32)cc1`, for which the inhibition in [10] is 60.6% (active); in [12], 5.59%; in [13] it was 12%. In addition, in [11], the activation is -1.1%.

Take `COc1ccccc1N1N=C(c2cccs2)CC1c1ccccc1` (stereo unspecified): the inhibition in experiment [14] is 27.9% (active); in experiment [15], 39.8% (active); in experiment [1] it was 36% (active); in [2] it was 70% (active); in experiment [5], 32.9% (active); in experiment [6], 43.5%. Also, the values for the inhibition in experiment [7], in experiment [8] and in [9] were 2.88%, 51.8% (active) and 65.6% (active), respectively.

On to `CN(c1ccc(C(=O)NCCC2=CCCCC2)cc1)S(C)(=O)=O`, for which the activation (% of control) was 177% (active) in experiment [16], 124% in experiment [17] and 121% (active) in experiment [18].

`COC(=O)Cc1cc(=O)n(-c2nc3ccccc3s2)[nH]1`: the inhibition in experiment [1] was -4.76%; in experiment [2], 4.99%.

Turning to `O=C(c1ccc(Cl)cc1)c1cnc(Nc2ccccc2)s1`, the inhibition in experiment [1] was 9.98%; in experiment [2] it was 29.5% (active).

With `CCc1ccc2c(c1)C1(NN=C(c3ccccc3)S1)C(=O)N2` (stereo unspecified), the inhibition in experiment [14] is 24.4%; in experiment [15], 24.7%; in [1], 13.3%; in experiment [2] it was 19.7%; in experiment [19] it was 63.9% (active).

In the case of `Cc1cc(C(=O)N/N=C/c2ccc(O)c([N+](=O)[O-])c2)c(C)n1-c1ccc(F)cc1`, the inhibition is 120% (active) in [19], 74% (active) in experiment [10], -71.4% in experiment [12] and 17.8% (active) in [13]. For the same compound, the activation in experiment [11] was 14.2% (active).

Take `CN(O)C(=S)c1ccccc1`: the inhibition in [5] is 5.28%; in [6], 0.06%; in experiment [7], 97.2% (active); in experiment [20] it was -14.5%; in [21] it was -3.62%; in [22] it was 53% (active). Also, the inhibition in experiment [23] was 62.5% (active); in experiment [24], 84.6% (active); in experiment [25], -6.65%; in [26], -5.38%; in experiment [12], -2.07%; in [13], -6.13%. The activation in experiment [11] is 0.55%.

Regarding `NNc1cccc(C=Cc2ccccc2)cc1=O`, the inhibition in [19] is 47.8% (active); in experiment [12], -47.7%; in experiment [13] it was 33.8% (active). The activation in [11] was 13.3% (active).
